Measured values taken from the supplement of paper PMC10849652.
Targets with a hit are over-represented here; the source holds about 8,800 in all. About 0.5% of all pairs of compound and target were hits. A number with no mark means an inactive call.

Legend:
Assay in all cases: log2 fold change, soluble protein after heating vs DMSO (PISA); higher = thermal stabilisation; K562 lysate, 10 uM; active = over 0.2 and 3.5 SD of the protein, either way, in both replicates (recomputed)
lapatinib = compound: CS(=O)(=O)CCNCc1ccc(-c2ccc3ncnc(Nc4ccc(OCc5cccc(F)c5)c(Cl)c4)c3c2)o1 [lapatinib]
Method in brief: (§1)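 The values are log-two fold changes in thermal stability compared with solvent controls and come from duplicates. They were obtained by TMTpro 16plex LC-MS/MS, with channel sums equalised, on the supernatant after 21,000xg for 90 min. That supernatant came from crude K562 extract at 1 mg/mL protein treated with 10 μM compound for 30 min, heated for 3 min across 48°C-58°C, pooled and brought to 0.5% NP-40 at 4°C.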

pictilisib = compound: CS(=O)(=O)N1CCN(Cc2cc3nc(-c4cccc5[nH]ncc45)nc(N4CCOCC4)c3s2)CC1 [pictilisib]
Method in brief: as §1

crizotinib = compound: C[C@@H](Oc1cc(-c2cnn(C3CCNCC3)c2)cnc1N)c1c(Cl)ccc(F)c1Cl [crizotinib]
Method in brief: as §1

[1] = compound: C[C@H](C1=CC=C(C=C1)C(=O)NC2=C3C=CNC3=NC=C2)N
Method in brief: as §1

duvelisib = compound: C[C@H](Nc1ncnc2nc[nH]c12)c1cc2cccc(Cl)c2c(=O)n1-c1ccccc1 [duvelisib]
Method in brief: as §1

gandotinib = compound: Cc1cc(Nc2cc(CN3CCOCC3)c3nc(C)c(Cc4ccc(Cl)cc4F)n3n2)n[nH]1 [gandotinib]
Method in brief: as §1

tozasertib = compound: Cc1cc(Nc2cc(N3CCN(C)CC3)nc(Sc3ccc(NC(=O)C4CC4)cc3)n2)n[nH]1 [tozasertib]
Method in brief: as §1

doramapimod = compound: Cc1ccc(-n2nc(C(C)(C)C)cc2NC(=O)Nc2ccc(OCCN3CCOCC3)c3ccccc23)cc1 [doramapimod]
Method in brief: as §1

bafetinib = compound: Cc1ccc(NC(=O)c2ccc(CN3CC[C@H](N(C)C)C3)c(C(F)(F)F)c2)cc1Nc1nccc(-c2cncnc2)n1 [bafetinib]
Method in brief: as §1

[2] = compound: Cc1cccc(CC(=O)N2CCc3c2ccc(-c2cn(C)c4ncnc(N)c24)c3F)n1
Method in brief: as §1

UniProt Q8NG31, sequence (Q8NG31 whole entry, looked up): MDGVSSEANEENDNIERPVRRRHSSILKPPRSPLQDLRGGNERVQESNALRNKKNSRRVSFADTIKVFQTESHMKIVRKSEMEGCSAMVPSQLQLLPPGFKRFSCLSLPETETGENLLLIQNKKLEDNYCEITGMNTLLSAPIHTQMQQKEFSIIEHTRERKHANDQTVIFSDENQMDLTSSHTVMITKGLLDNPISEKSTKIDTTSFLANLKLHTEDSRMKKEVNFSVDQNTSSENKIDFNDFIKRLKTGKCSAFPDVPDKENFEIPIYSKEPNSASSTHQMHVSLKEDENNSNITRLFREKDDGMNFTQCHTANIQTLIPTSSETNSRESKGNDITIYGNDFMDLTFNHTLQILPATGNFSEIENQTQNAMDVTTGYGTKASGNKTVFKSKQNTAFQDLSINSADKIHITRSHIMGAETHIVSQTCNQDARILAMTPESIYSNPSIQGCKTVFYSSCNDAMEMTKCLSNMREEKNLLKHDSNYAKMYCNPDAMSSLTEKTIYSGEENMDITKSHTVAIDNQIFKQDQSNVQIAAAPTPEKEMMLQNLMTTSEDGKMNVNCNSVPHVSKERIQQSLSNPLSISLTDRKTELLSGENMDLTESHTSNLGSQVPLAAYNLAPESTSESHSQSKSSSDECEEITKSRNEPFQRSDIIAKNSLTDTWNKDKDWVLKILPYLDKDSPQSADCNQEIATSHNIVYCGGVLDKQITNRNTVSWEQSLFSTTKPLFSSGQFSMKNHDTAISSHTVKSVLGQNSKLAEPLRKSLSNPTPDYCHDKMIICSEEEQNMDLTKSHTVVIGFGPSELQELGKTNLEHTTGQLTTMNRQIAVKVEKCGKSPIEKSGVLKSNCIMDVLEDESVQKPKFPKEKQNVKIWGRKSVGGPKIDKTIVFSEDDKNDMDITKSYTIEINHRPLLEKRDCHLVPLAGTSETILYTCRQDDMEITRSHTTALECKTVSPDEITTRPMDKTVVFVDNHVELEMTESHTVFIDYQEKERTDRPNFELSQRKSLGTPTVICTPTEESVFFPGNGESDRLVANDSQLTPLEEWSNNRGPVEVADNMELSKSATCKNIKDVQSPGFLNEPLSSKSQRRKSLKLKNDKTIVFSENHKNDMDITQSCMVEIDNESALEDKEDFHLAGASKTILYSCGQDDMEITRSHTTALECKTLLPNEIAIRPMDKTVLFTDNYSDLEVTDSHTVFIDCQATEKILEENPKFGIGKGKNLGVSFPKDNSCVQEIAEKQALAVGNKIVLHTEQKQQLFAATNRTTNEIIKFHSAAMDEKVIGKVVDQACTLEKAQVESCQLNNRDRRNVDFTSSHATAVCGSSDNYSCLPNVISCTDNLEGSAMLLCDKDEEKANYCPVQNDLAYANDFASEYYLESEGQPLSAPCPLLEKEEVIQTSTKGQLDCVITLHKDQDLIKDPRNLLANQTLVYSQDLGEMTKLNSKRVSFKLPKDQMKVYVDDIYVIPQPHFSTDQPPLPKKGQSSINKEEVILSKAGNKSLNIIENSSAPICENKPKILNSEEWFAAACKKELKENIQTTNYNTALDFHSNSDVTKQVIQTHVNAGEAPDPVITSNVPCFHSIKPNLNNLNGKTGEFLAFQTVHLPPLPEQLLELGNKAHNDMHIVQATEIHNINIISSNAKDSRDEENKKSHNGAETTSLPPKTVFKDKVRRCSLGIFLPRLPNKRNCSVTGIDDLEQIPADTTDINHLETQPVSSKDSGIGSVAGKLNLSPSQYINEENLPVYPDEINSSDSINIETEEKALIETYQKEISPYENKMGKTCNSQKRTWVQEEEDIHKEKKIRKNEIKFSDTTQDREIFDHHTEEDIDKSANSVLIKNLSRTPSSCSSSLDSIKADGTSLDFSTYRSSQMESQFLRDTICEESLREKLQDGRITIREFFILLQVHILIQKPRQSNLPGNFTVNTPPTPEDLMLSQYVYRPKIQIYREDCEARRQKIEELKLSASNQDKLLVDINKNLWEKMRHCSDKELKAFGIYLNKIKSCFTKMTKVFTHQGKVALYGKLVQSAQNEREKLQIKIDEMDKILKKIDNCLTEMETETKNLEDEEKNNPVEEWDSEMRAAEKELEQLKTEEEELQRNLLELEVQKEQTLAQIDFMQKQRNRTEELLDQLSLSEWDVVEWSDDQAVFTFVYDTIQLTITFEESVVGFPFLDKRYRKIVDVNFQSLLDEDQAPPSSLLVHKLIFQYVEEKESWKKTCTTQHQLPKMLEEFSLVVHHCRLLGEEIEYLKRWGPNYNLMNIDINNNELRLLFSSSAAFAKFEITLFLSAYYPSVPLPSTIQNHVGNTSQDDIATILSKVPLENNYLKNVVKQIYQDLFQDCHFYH
UniProt Q9NVC6, sequence (Q9NVC6 whole entry, looked up): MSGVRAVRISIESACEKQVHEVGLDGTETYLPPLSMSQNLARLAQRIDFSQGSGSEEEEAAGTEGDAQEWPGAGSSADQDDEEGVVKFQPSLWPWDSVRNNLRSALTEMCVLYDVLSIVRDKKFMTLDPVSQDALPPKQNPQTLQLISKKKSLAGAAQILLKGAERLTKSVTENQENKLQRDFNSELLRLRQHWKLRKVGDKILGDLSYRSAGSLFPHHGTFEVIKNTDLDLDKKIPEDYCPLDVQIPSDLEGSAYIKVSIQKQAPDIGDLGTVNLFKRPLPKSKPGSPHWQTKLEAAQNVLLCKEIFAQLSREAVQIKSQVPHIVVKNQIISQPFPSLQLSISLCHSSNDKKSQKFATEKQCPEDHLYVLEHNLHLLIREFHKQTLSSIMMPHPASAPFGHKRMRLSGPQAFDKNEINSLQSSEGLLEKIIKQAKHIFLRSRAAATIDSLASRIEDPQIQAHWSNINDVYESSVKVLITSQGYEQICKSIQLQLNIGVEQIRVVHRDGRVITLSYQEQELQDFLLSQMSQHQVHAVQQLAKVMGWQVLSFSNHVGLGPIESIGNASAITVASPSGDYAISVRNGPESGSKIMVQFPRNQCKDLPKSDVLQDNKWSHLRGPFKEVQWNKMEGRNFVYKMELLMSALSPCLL
UniProt P53667, sequence (P53667 whole entry, looked up): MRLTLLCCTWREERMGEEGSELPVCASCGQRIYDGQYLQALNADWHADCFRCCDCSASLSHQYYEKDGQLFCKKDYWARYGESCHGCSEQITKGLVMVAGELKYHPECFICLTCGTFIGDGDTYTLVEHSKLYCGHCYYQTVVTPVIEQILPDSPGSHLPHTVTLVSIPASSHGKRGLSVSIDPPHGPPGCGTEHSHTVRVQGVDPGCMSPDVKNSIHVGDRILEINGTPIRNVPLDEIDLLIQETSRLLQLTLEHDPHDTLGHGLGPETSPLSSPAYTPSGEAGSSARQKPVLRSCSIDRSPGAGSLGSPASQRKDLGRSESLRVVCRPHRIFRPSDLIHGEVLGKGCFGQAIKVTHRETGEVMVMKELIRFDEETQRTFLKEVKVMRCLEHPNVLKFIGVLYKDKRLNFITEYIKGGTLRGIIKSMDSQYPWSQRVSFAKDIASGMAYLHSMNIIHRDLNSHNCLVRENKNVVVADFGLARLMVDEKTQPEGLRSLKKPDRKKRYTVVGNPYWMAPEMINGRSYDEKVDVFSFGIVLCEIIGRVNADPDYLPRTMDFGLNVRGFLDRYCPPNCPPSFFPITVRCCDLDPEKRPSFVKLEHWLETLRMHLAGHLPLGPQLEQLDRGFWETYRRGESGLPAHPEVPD
UniProt Q9UBU8, sequence (Q9UBU8 whole entry, looked up): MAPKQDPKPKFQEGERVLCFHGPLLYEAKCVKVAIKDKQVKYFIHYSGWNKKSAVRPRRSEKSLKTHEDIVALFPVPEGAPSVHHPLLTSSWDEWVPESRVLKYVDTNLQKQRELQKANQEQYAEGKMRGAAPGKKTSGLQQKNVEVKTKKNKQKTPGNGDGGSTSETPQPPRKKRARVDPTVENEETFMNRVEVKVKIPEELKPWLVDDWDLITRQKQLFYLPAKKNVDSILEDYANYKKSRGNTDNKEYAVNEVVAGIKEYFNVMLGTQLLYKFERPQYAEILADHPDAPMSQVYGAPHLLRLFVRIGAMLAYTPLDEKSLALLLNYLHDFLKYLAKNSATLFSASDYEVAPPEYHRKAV
UniProt P36507, sequence (P36507 whole entry, looked up): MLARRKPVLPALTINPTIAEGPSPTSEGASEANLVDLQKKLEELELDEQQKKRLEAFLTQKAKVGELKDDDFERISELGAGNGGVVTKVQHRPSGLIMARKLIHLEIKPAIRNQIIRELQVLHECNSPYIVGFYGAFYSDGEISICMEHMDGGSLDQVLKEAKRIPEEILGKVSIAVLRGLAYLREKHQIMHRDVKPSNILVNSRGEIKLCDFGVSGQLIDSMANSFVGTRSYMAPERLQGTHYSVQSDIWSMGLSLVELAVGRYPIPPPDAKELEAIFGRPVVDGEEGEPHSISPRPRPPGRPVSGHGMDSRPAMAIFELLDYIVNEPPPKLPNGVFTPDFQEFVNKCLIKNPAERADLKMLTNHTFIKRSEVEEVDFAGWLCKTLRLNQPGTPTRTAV
UniProt Q14657, sequence (Q14657 whole entry, looked up): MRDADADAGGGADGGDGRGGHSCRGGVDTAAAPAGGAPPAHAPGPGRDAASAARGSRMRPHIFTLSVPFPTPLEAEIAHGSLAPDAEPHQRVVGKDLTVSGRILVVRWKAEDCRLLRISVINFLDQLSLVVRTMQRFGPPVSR
UniProt P45985, sequence (P45985 whole entry, looked up): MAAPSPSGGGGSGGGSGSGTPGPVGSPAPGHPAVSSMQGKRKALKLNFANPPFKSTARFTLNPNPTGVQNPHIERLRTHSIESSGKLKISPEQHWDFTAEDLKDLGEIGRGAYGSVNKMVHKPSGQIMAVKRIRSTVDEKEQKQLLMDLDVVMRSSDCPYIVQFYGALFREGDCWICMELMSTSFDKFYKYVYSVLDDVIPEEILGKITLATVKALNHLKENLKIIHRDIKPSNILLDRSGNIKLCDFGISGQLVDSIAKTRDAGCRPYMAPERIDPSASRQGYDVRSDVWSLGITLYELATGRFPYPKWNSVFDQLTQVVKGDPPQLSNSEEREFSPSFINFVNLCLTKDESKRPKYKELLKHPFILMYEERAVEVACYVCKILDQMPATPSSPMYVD
UniProt Q13015, sequence (Q13015 whole entry, looked up): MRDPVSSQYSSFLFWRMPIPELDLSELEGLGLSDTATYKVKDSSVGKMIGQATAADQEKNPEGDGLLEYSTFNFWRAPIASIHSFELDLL

Row | Target | log2 fold change (lapatinib) | log2 fold change (pictilisib) | log2 fold change (crizotinib) | log2 fold change [1] | log2 fold change (duvelisib) | log2 fold change (gandotinib) | log2 fold change (tozasertib) | log2 fold change (doramapimod) | log2 fold change (bafetinib) | log2 fold change [2]
1 | LZTS1 (UniProt Q9Y250) | -0.136 | -0.222 | -0.821 | -0.233 | 0.308 | -0.137 | -0.1 | 0.177 | -0.268 | 0.083
2 | KIF21A isoform 5 (UniProt Q7Z4S6) | -0.014 | -0.018 | -0.021 | 0.157 | -0.032 | -0.077 | 0.005 | 0.019 | -0.019 | -0.062
3 | MAP2K3 isoform 3 (UniProt P46734) | -0.014 | -0.102 | -0.043 | -0.021 | 0.124 | 0.038 | 0.017 | -0.047 | -0.012 | -0.035
4 | MAPK6 (UniProt Q16659) | -0.038 | -0.021 | 0.025 | 0.075 | -0.008 | -0.042 | -0.024 | -0.006 | -0.028 | -0.045
5 | MAST4 (UniProt O15021) | -0.12 | 0.122 | 0.079 | -0.065 | -0.089 | 0.374 | 0.274 | -0.121 | -0.103 | 0.017
6 | LAGE3 (UniProt Q14657) | 0.002 | -0.032 | -0.014 | 0.04 | -0.12 | -0.013 | 0.043 | 0.009 | 0.084 | 0.013
7 | MAP11 (UniProt Q8WVR3) | -0.047 | -0.028 | -0.011 | -0.102 | -0.04 | -0.06 | -0.024 | -0.024 | -0.021 | 0.001
8 | METTL2A (UniProt Q96IZ6) | -0.001 | -0.049 | -0.026 | 0.056 | 0.052 | -0.065 | 0.029 | 0.035 | -0.017 | -0.065
9 | KLHL36 (UniProt Q8N4N3) | -0.045 | -0.006 | 0.021 | -0.075 | -0.02 | -0.013 | 0.014 | -0.129 | 0.022 | -0.052
10 | MORF4L1 isoform 2 (UniProt Q9UBU8) | 0.024 | 0.023 | 0.025 | -0.058 | 0.021 | 0.037 | -0.019 | -0.047 | -0.01 | 0.006
11 | LPCAT1 (UniProt Q8NF37) | 0.005 | -0.034 | -0.031 | -0.209 | -0.107 | 0.115 | 0.006 | -0.048 | -0.072 | 0.078
12 | MLLT11 (UniProt Q13015) | 0.051 | 0.237 | 0 | 0.025 | 0.002 | 0.329 | 0.087 | 0.447 (active) | -0.017 | 0.084
13 | MED17 (UniProt Q9NVC6) | 0.003 | 0.018 | -0.029 | -0.058 | -0.005 | -0.037 | -0.043 | 0.008 | -0.005 | 0.034
14 | MOSPD2 (UniProt Q8NHP6) | 0.01 | -0.036 | -0.041 | -0.076 | -0.02 | 0.003 | 0.021 | 0.022 | -0.009 | 0.1
15 | LIG3 (UniProt P49916) | -0.007 | 0.006 | -0.044 | -0.008 | 0.01 | -0.05 | -0.004 | 0.016 | -0.046 | 0.016
16 | MAST2 (UniProt Q6P0Q8) | 0.012 | 0.161 | -0.004 | -0.171 | -0.065 | -0.07 | 0.148 | -0.034 | -0.289 | -0.092
17 | MICU1 isoform 3 (UniProt Q9BPX6) | -0.052 | -0.053 | -0.107 | 0.253 (active) | -0.007 | -0.408 (active) | 0.049 | -0.008 | -0.077 | -0.209
18 | MAP2K4 isoform 2 (UniProt P45985) | -0.036 | -0.077 | -0.086 | 0.619 (active) | -0.012 | -0.031 | -0.087 | -0.032 | -0.05 | -0.059
19 | MAP2K1 (UniProt Q02750) | -0.065 | -0.009 | 0.001 | 0.204 | -0.021 | -0.042 | 0.152 | -0.002 | -0.027 | -0.047
20 | MON2 isoform 5 (UniProt Q7Z3U7) | -0.034 | -0.027 | -0.077 | -0.042 | 0.003 | -0.031 | 0.001 | -0.011 | -0.035 | 0.12
21 | LAMP1 (UniProt P11279) | -0.033 | -0.014 | -0.014 | -0.496 (active) | 0.005 | 0.241 (active) | -0.05 | -0.044 | -0.065 | 0.172
22 | KMT2A isoform 3 (UniProt Q03164) | -0.07 | -0.102 | -0.033 | 0.091 | 0.013 | 0.013 | 0.148 | 0.026 | -0.41 | 0.069
23 | LUC7L (UniProt Q9NQ29) | -0.022 | -0.009 | 0.097 | -0.097 | 0.006 | -0.32 (active) | 0.012 | -0.028 | -0.022 | 0.023
24 | LTN1 isoform 3 (UniProt O94822) | 0.086 | -0.017 | -0.046 | 0.027 | -0.029 | -0.18 | 0.003 | 0.009 | -0.071 | 0.007
25 | LIMK1 (UniProt P53667) | 0.049 | -0.087 | 0.276 | 0.029 | 0.109 | -0.03 | 0.096 | -0.009 | -0.348 | 0.138
26 | MAP2K2 (UniProt P36507) | -0.048 | 0.015 | 0.039 | 0.207 | 0.012 | -0.065 | 0.282 | -0.058 | -0.063 | -0.015
27 | KNL1 (UniProt Q8NG31) | 0.007 | -0.031 | -0.015 | -0.011 | -0.001 | -0.032 | -0.027 | 0.008 | -0.017 | 0.016
28 | MAPKAPK5 (UniProt Q8IW41) | 0.05 | -0.008 | -0.085 | 0.111 | 0.04 | -0.07 | -0.004 | 0.015 | 0.019 | -0.053
29 | KIF14 (UniProt Q15058) | 0.016 | -0.277 | -0.053 | -0.082 | 0.025 | -0.011 | 0.002 | 0.046 | -0.087 | 0.042
